Source: PubChem BioAssay (EPA / NIEHS)
Activity calls are given as the source filed them. How the source made its calls: active means hit-call score of the fitted dose curve at least 0.9, where 1 is the maximum; inactive means score below 0.9.

Columns and labels:
[1] = read-out: TIMP metallopeptidase inhibitor 1 (TIMP1), TIMP1 (gene 7076); experiment: BSK_hDFCGF_TIMP1: BioMAP Diversity Plus: hDFCGF Assay for TIMP metallopeptidase inhibitor 1 (TIMP1) Biomarker Activity (AID 2283062); conditions: primary human foreskin fibroblasts; actives raise or lower the signal
Procedure, shortened: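 Fibroblasts from human foreskin are treated with test chemical and harvested at 24 h. TIMP-1 is quantified by ELISA, and gain or loss of signal is scored against DMSO.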

[2] = read-out: Monokine induced gamma interferon (MIG), CXCL9 (gene 4283); experiment: BSK_hDFCGF_MIG: BioMAP Diversity Plus: hDFCGF Assay for Monokine induced gamma interferon (MIG) Biomarker Activity (AID 2283063); conditions: primary human foreskin fibroblasts; actives raise or lower the signal
Procedure, shortened: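 MIG signal, determined by ELISA, reflects 24 h chemical exposure of human skin primary fibroblasts. DMSO serves as negative control and baseline.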

[3] = read-out: Matrix Metallopeptidase 1 (MMP1), MMP1 (gene 4312); experiment: BSK_hDFCGF_MMP1: BioMAP Diversity Plus: hDFCGF Assay for Matrix Metallopeptidase 1 (MMP1) Biomarker Activity (AID 2283064); conditions: primary human foreskin fibroblasts; actives raise or lower the signal
Procedure, shortened: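 hDFCGF primary fibroblasts (human foreskin); chemical added; 24 h; MMP1 by ELISA; bidirectional fit vs DMSO.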

[4] = read-out: Vascular cell adhesion molecule 1 (VCAM1), VCAM1 (gene 7412); experiment: BSK_hDFCGF_VCAM1: BioMAP Diversity Plus: hDFCGF Assay for Vascular cell adhesion molecule 1 (VCAM1) Biomarker Activity (AID 2283065); conditions: primary human foreskin fibroblasts; actives raise or lower the signal;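 on AC50: VCAM-1 protein level quantified by ELISA after 24 h chemical exposure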
Procedure, shortened: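 Cells are dosed, cultured for 24 h, then VCAM-1 is quantified by ELISA; signal increases and decreases are both fitted relative to DMSO.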

[5] = read-out: Plasminogen activator inhibitor-1 (PAI1), SERPINE1 (gene 5054); experiment: BSK_hDFCGF_PAI1: BioMAP Diversity Plus: hDFCGF Assay for Plasminogen activator inhibitor-1 (PAI1) Biomarker Activity (AID 2283066); conditions: primary human foreskin fibroblasts; actives raise or lower the signal
Procedure, shortened: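 Human foreskin fibroblast primary cells, 24 h chemical exposure; PAI-1 measured by ELISA. Bidirectional fitting relative to DMSO; parallel cultures stained with SRB for total protein to flag overt cytotoxicity.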

[6] = read-out: Intercellular Adhesion Molecule 1 (ICAM1), ICAM1 (gene 3383); experiment: BSK_KF3CT_ICAM1: BioMAP Diversity Plus: KF3CT Assay for Intercellular Adhesion Molecule 1 (ICAM1) Biomarker Activity (AID 2283067); conditions: primary human keratinocytes with fibroblasts; actives raise or lower the signal
Procedure, shortened: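 Dose the keratinocyte/fibroblast co-culture, wait 24 h, measure ICAM-1 by ELISA, then fit increases or decreases against DMSO. Cytotoxicity is checked in parallel cultures by SRB total-protein staining.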

[7] = read-out: Interferon-gamma inducible Protein 10 (IP10), CXCL10 (gene 3627); experiment: BSK_KF3CT_IP10: BioMAP Diversity Plus: KF3CT Assay for Interferon-gamma inducible Protein 10 (IP10) Biomarker Activity (AID 2283068); conditions: primary human keratinocytes with fibroblasts; actives raise or lower the signal
Procedure, shortened: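 Human keratinocyte plus foreskin fibroblast primary co-culture exposed to test chemical for 24 h; IP-10 measured by ELISA. Concentration-response fitted bidirectionally against DMSO control as baseline.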

[8] = BSK_KF3CT_SRB: Viability Assessment in the BioMAP Diversity Plus: KF3CT Assay (AID 2283069); conditions: primary human keratinocytes with fibroblasts;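 further: fitted for both signal gain and loss against DMSO baseline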
Procedure, shortened: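 Keratinocytes co-cultured with foreskin fibroblasts (human primary); chemical added, 24 h; fix 10% TCA, stain 0.1% SRB, A560. Bidirectional fit vs DMSO.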

[9] = read-out: Interleukin-1 alpha (IL1a), IL1A (gene 3552); experiment: BSK_KF3CT_IL1a: BioMAP Diversity Plus: KF3CT Assay for Interleukin-1 alpha (IL1a) Biomarker Activity (AID 2283070); conditions: primary human keratinocytes with fibroblasts; actives raise or lower the signal
Procedure, shortened: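 Chemicals were dosed onto co-cultured human keratinocytes and foreskin fibroblasts, IL-1a was quantified by ELISA at 24 h, and activity was fitted in both directions relative to DMSO controls.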

[10] = read-out: TIMP metallopeptidase inhibitor 2 (TIMP2), TIMP2 (gene 7077); experiment: BSK_KF3CT_TIMP2: BioMAP Diversity Plus: KF3CT Assay for TIMP metallopeptidase inhibitor 2 (TIMP2) Biomarker Activity (AID 2283071); conditions: primary human keratinocytes with fibroblasts; actives raise or lower the signal
Procedure, shortened: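 Co-culture of human primary keratinocytes and foreskin fibroblasts, measured 24 h after chemical dosing. TIMP-2 quantified by ELISA and fitted in both directions relative to DMSO. Cytotoxicity checked in parallel cultures by SRB total-protein staining.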

[11] = read-out: Transforming growth factor beta 1 (TGFb1), TGFB1 (gene 7040); experiment: BSK_KF3CT_TGFb1: BioMAP Diversity Plus: KF3CT Assay for Transforming growth factor beta 1 (TGFb1) Biomarker Activity (AID 2283072); conditions: primary human keratinocytes with fibroblasts; actives raise or lower the signal
Procedure, shortened: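 Human keratinocyte/foreskin fibroblast co-culture; TGF-b1 measured by ELISA 24 h after dosing, fitted bidirectionally versus DMSO. Cytotoxicity checked in parallel cultures by total protein (SRB staining, 560 nm).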

[12] = read-out: Matrix Metallopeptidase 9 (MMP9), MMP9 (gene 4318); experiment: BSK_KF3CT_MMP9: BioMAP Diversity Plus: KF3CT Assay for Matrix Metallopeptidase 9 (MMP9) Biomarker Activity (AID 2283074); conditions: primary human keratinocytes with fibroblasts; actives raise or lower the signal;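 on AC50: MMP9 protein level quantified by ELISA in the co-culture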
Procedure, shortened: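 Human keratinocyte/foreskin fibroblast co-culture; compound added; 24 h; MMP-9 by ELISA; bidirectional fit vs DMSO baseline.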

[13] = read-out: CD40, CD40 (gene 958); experiment: BSK_LPS_CD40: BioMAP Diversity Plus: LPS Assay for CD40 Biomarker Activity (AID 2283076); conditions: primary human HUVEC with PBMC; actives raise or lower the signal
Procedure, shortened: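 CD40 signal, measured by ELISA, is fitted in both directions relative to DMSO vehicle. The system is an LPS-driven human vascular primary co-culture of endothelial cells and PBMC, sampled 24 h after compound addition.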

[14] = read-out: E-selectin (Homo sapiens) (UniProt P16581); experiment: BSK_LPS_Eselectin: BioMAP Diversity Plus: LPS Assay for Eselectin Biomarker Activity (AID 2283077); conditions: primary human HUVEC with PBMC; actives raise or lower the signal
Procedure, shortened: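 Signal of E-selectin, detected by ELISA, served as the endpoint; cells were umbilical vein endothelium with PBMC, read 24 h after treatment. DMSO defined baseline, and both increases and decreases were fitted.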

[15] = read-out: Interleukin-8 (IL8), CXCL8 (gene 3576); experiment: BSK_LPS_IL8: BioMAP Diversity Plus: LPS Assay for Interleukin-8 (IL8) Biomarker Activity (AID 2283078); conditions: primary human HUVEC with PBMC; actives raise or lower the signal
Procedure, shortened: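 Endothelial cells and PBMC from human donors are co-cultured, treated with chemicals and LPS, then assayed for IL-8 by ELISA after 24 h. Parallel SRB staining (0.1% SRB after 10% TCA fixation, 560 nm) flags cytotoxicity.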

[16] = BSK_LPS_SRB: Viability Assessment in the BioMAP Diversity Plus: LPS Assay (AID 2283079); conditions: primary human HUVEC with PBMC;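 further: total protein by sulforhodamine B absorbance as a cytotoxicity measure; measured one day after compound addition; fitted in both directions against DMSO so loss or gain of signal counts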
Procedure, shortened: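 Overt cytotoxicity was gauged by sulforhodamine B total-protein staining in a primary human vascular endothelial and mononuclear cell co-culture 24 h post-dosing. Activity was fitted in both directions relative to DMSO.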

[17] = read-out: Interleukin-1 alpha (IL1a), IL1A (gene 3552); experiment: BSK_LPS_IL1a: BioMAP Diversity Plus: LPS Assay for Interleukin-1 alpha (IL1a) Biomarker Activity (AID 2283080); conditions: primary human HUVEC with PBMC; actives raise or lower the signal
Procedure, shortened: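 Measured: IL-1 alpha via ELISA at 24 h in LPS-activated human umbilical vein endothelium–PBMC co-culture. Baseline: DMSO, bidirectional fitting.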

[18] = read-out: Monocyte Chemoattractant Protein-1 (MCP1), CCL2 (gene 6347); experiment: BSK_LPS_MCP1: BioMAP Diversity Plus: LPS Assay for Monocyte Chemoattractant Protein-1 (MCP1) Biomarker Activity (AID 2283081); conditions: primary human HUVEC with PBMC; actives raise or lower the signal;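 on AC50: secreted MCP-1 protein quantified by ELISA in culture supernatant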
Procedure, shortened: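 LPS-stimulated HUVEC/PBMC co-culture; chemical, 24 h; MCP-1 by ELISA; bidirectional fit vs DMSO; cytotoxicity via SRB (0.1% stain, 10% TCA fix, 560 nm) in parallel wells.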

[19] = read-out: C-C motif chemokine 2 (Homo sapiens) (UniProt P13500); experiment: BSK_KF3CT_MCP1: BioMAP Diversity Plus: KF3CT Assay for Monocyte Chemoattractant Protein 1 (MCP1/CCL2) Biomarker Activity (AID 2283073); conditions: primary human keratinocytes with fibroblasts; actives raise or lower the signal
Procedure, shortened: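 Keratinocytes and foreskin fibroblasts were co-cultured, dosed with chemical, and sampled 24 h later. MCP-1 was quantified by ELISA, and the endpoint was analyzed with bidirectional fitting using DMSO as negative control.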

[20] = read-out: urokinase plasminogen activator (uPA), PLAU (gene 5328); experiment: BSK_KF3CT_uPA: BioMAP Diversity Plus: KF3CT Assay for urokinase plasminogen activator (uPA) Biomarker Activity (AID 2283075); conditions: primary human keratinocytes with fibroblasts; actives raise or lower the signal
Procedure, shortened: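 ELISA readout of uPA, analyzed for signal gain or loss relative to DMSO, from a human primary keratinocyte–foreskin fibroblast co-culture measured 24 h after chemical treatment.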

Measured: AC50

Sequence of E-selectin (Homo sapiens) (P16581 whole entry, looked up): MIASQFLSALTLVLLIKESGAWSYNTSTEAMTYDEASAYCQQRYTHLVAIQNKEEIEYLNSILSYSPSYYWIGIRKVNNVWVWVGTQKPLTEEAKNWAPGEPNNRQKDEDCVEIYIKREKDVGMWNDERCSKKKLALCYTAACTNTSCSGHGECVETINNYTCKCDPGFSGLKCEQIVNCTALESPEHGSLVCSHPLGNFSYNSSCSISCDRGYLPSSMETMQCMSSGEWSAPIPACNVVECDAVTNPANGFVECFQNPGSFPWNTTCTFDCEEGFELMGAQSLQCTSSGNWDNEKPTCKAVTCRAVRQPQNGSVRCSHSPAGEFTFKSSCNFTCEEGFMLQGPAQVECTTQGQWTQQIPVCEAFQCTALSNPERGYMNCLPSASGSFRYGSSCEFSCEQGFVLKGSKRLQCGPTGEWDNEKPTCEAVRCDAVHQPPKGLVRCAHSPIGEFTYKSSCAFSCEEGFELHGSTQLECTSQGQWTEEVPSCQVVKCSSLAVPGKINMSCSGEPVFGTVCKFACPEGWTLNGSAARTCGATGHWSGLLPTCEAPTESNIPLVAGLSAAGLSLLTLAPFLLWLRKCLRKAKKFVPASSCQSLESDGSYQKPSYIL

O=C(OCCCCCOC(=O)c1ccccc1)c1ccccc1
not listed: [19] | [20]
inactive: all other assays above

CC(C)(C)c1cc(O)c(C(C)(C)C)cc1O
active: [2] 20 µM | [4] 20 µM | [14] 7.72 µM | [15] 1.39 µM
not listed: [10] | [19] | [20]
inactive: all other assays above

Cc1c(C(=O)O)c(O)cc2c1C(=O)c1c(O)c([C@@H]3O[C@H](CO)[C@@H](O)[C@H](O)[C@H]3O)c(O)c(O)c1C2=O
active: [13] 0.782 µM
not listed: [10] | [19] | [20]
inactive: all other assays above

Nc1ccc2c(c1)C(=O)c1ccccc1C2=O
not listed: [10] | [12] | [16]
inactive: all other assays above

CNC(=O)[C@H]1O[C@@H](n2cnc3c(NCc4cc(Cl)ccc4OCc4cc(C)no4)ncnc32)[C@H](O)[C@@H]1N
not listed: [10] | [16] | [19] | [20]
inactive: all other assays above

CC(C)c1ccc(C(=O)N=C(N)N)cc1S(C)(=O)=O
not listed: [10] | [20]
inactive: all other assays above

Cc1ccc(C)c(O)c1C
not listed: [10] | [19] | [20]
inactive: all other assays above

Cc1oc(-c2ccccc2)nc1CCOc1cccc2c1ccn2CCC(=O)O
not listed: [10] | [20]
inactive: all other assays above

COC(=O)c1ccc(O)cc1
not listed: [10] | [20]
inactive: all other assays above

CCCCC(CC)COC(=O)CC(C(=O)OCC(CC)CCCC)S(=O)(=O)O (stereo not given)
active: [1] 20 µM | [2] 11.8 µM | [3] 25.7 µM | [4] 6.62 µM | [5] 9.12 µM | [6] 11.8 µM | [7] 6.69 µM | [8] 8.47 µM | [9] 8.83 µM | [11] 2.66 µM | [12] 4.84 µM | [20] 12 µM | [13] 32.3 µM | [14] 38 µM | [15] 31.6 µM | [17] 32.3 µM | [18] 30.9 µM

CCCCCCOCCO
not listed: [10] | [16] | [19] | [20]
inactive: all other assays above

Cc1cccc([N+](=O)[O-])c1C
not listed: [10] | [19] | [20]
inactive: all other assays above

O=[N+]([O-])C(CO)(CO)CO
not listed: [10] | [19]
inactive: all other assays above

Cc1nc(-c2ccc3c(c2)CCN(CCC2CCC(NC(=O)/C=C/c4ccc(F)cc4)CC2)CC3)no1 (stereo not given)
active: [13] 3.86 µM | [15] 6.69 µM
not listed: [10] | [16]
inactive: all other assays above

CN1CCCC1=O
not listed: [10] | [20]
inactive: all other assays above
